The list is not random: actives were taken first. Their share in the collection is about 7%.
ATXN2 expr inh – reduces ATXN2 reporter expression in HEK-293 cells; HEK-293 ATXN2-luciferase reporter, luminescence, 24 h; Potency, µM (doses to about 57 µM), for inactives: at the top dose activity change, negative = inhibition, usual class: inhibitors; 360,000 tested, 0.72% active; AID 1745845; note: potency is the fitted concentration of half-maximal effect; % is set by controls: 0 for no effect and ±100 for the full control effect; nearly all actives have a fitted effect of over 55% in size
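qHTS (up to 57 uM final) was run with 24 h compound exposure of reporter cells at 37 °C. Each well was multiplexed: SteadyGlo luminescence measured ATXN2-luciferase expression after a fluorogenic Gly-Phe-AFC viability readout (25 uM final).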
IL-1B inflam inh – inhibitors of inflammasome signaling (IL-1 beta secretion) | THP-1 LPS/ATP IL-1B secretion, AlphaLISA, 16 h; hits give low values | activity change, % at 57.5 µM | 360,000 tested, 4.7% active; in the data active = activity change below about -50%; inconclusive = mostly about -30% to -49%; note: % is set by controls: 0 for no effect and ±100 for the full control effect
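Secreted IL-1B measured by AlphaLISA bead assay after 16 h compound exposure of THP-1 cells; compounds (final up to 57.5 uM) added 1 h before LPS (250 ng/mL) and ATP (1.25 mM) stimulation; lower signal means less secretion.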
Integrin act MD – activators of alpha7 integrin expression for muscular dystrophy | AID 624291 | 350,000 tested, 0.064% active | Potency, µM (titrated, usually from 38.3 µM), for the others: top-dose activation, most hits filed as activators | alpha7betagal myoblasts, beta-gal FDG fluorescence, 48 h;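 note: potency is the fitted concentration of half-maximal effect; 100% = response of the positive control SU9516; nearly all actives have a fitted effect of over 60% in size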
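Alpha7betagal+/- myoblasts (passage 13) were plated 16-24 hr, then exposed to compounds (1:260 dilution of DMSO stock) for 48 hours at 37C. After MPER lysis, β-galactosidase reporter activity was read as FDG fluorescence (ex 480/em 540) after 30 minutes.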
D3 antag – antagonists of human D3 dopamine receptor; P35462; D3R cells, DiscoveRx beta-arrestin luminescence, antagonist mode; hits give low values; max response, negative = inhibition, %; 360,000 tested, 2.5% active; AID 652054; in the data active = max response below about -50%; inconclusive = no clear call, values can overlap the other calls; note: % is set by controls: 0 for no effect and ±100 for the full control effect
Target sequence (P35462 whole entry, looked up): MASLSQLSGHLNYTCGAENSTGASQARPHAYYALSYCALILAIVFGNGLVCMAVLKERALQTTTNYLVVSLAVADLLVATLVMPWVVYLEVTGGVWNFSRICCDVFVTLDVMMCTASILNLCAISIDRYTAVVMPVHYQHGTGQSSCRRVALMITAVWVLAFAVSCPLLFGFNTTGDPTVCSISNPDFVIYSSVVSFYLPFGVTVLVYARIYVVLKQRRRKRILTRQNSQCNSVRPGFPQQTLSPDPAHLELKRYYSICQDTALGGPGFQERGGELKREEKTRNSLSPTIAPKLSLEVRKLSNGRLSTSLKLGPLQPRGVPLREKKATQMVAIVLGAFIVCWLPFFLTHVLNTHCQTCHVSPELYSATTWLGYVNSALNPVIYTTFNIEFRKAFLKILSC
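Cells expressing the human receptor were seeded at 1500 cells/well, incubated overnight at 37 degrees C in 5% CO2, then exposed to library compounds with dopamine controls for 90 minutes at 37 degrees C before luminescent detection.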
D3 ag – D3 dopamine receptor (human) agonism | P35462 | 410,000 tested, 0.58% active | AID 652048 | max activation, % | D3R DiscoveRx beta-arrestin cells, luminescence, 90 min; in the data active = max activation above about 30%; note: 0% is about no effect
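Cells at 1500/well, incubated overnight, then treated with pinned compounds (dopamine as control) for 90 min at 37 degrees C. DiscoveRx reagent added for 30 - 60 minutes at room temperature; luminescence read.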
S2 tox – viability counter-screen for ATXN expression inhibitors | S2 cells (HEK-293 line with an ATXN2-luciferase reporter) viability, CellTiter-Fluor protease fluorescence, 24 h | Potency, µM (series often up to 56.7 µM), most hits filed as cytotoxic | 400,000 tested, 0.49% active; note: potency is the fitted concentration of half-maximal effect; nearly all actives have a fitted effect of over 40% in size
* = called active by the depositor; i = inactive; ? = inconclusive; · = no result given; [ ] = dose if it differs, or a comment. Unless noted, calls come from the whole dose curve; as a rule, active = well fitted curve in the direction sought with a large enough effect; inconclusive = small, poorly fitted or top-dose-only effect, or another doubt; inactive = no such curve, though single readings can be large; an effect the other way counts as inactive or inconclusive.

SMILES	ATXN2 expr inh	IL-1B inflam inh	Integrin act MD	D3 antag	D3 ag	S2 tox
O=C(CCl)Nc1cccc(S(=O)(=O)N2CCCCCC2)c1	?	-102.5*	-50.3%	-26.4	-6.4	25.1µM*
COc1ccc2[nH]c3c(c2c1)CCN1C(=O)C(CC(=O)NCc2cccc(C(F)(F)F)c2)C[C@H](C(=O)N(C(C)C)C(C)C)[C@@]31C (stereo partly drawn)	?	-53.5*	10.0%	21.2	9.8	?
CC(C)=CC(=O)NCCc1ccccc1	-23.9%	-10.2	13.4%	-7.3	-1.0	i
O=C(NN1C(=O)NC2(CCCCC2)C1=O)c1ccc(-c2ccc([N+](=O)[O-])cc2)o1	-21.3%	-7.2	23.2%	0.9	1.2	i
Cc1[nH]c2ccccc2c1C(=O)COC(=O)C1CC(O)CN1S(=O)(=O)c1ccc(Cl)cc1 (stereo not drawn)	38.1%	-76.3*	28.2%	49.1	15.1	i
Cc1nc(N2CCOCC2)nc(N2CCCCC2C)c1[N+](=O)[O-] (stereo not drawn)	2.8%	27.7	13.6%	3.5	3.0	i
Cc1cc(N2CCN(C)CC2)nc2ccc(NC(=O)c3ccccc3F)cc12	12.9%	-56.0*	-22.8%	9.2	3.8	i
Cn1nnnc1Sc1ncnc2scc(-c3cccs3)c12	8.91µM*	·	·	·	·	i
C1=CCC(CN2CCN(C3CCCCCC3)CC2)CC1 (stereo not drawn)	-4.3%	46.5	-11.2%	?	-17.5	i
O=C(C1=C(O)C(=O)N(CC2CCCO2)C1c1ccccc1F)c1ccco1 (stereo not drawn)	5.4%	-94.4*	-6.8%	0.0	-3.0	i
Oc1ccc(C[C@H]2CN([C@@H](Cc3ccccc3)CN3CCCC3CN3C(=S)NC[C@@H]3Cc3ccccc3)C(=S)N2CC2CCCCC2)cc1 (stereo partly drawn)	-32.6%	10.8	·	?	-7.9	?
CCCSc1nc2c(cnn2-c2ccc(Cl)cc2)c(=O)[nH]1	-0.5%	2.7	-3.1%	-12.0	0.6	i
CCCCCCN1CCN(C2CN(Cc3cn(Cc4cc(C)cc(C)c4)nn3)S(=O)(=O)C2)CC1 (stereo not drawn)	?	?	·	0.2	-3.9	?
Oc1ccc(N2CCN(Cc3ccc(OCCCN4CCCCC4)cc3)CC2)cc1	-22.1%	-2.2	-54.0%	?	-0.8	?
COC(=O)c1c(C)c(OC(=O)c2c(C)cc(O)c(C=O)c2O)cc(C)c1O	-3.9%	7.0	?	-8.2	4.9	i
Fc1ccccc1Cn1c2[n+](c3ccc(C(F)(F)F)cc31)CCCCC2	4.2%[11.3 µM]	-6.6	-12.1%	-3.1	4.6	i
O=C(Nc1ccc(Br)cc1)N1CCc2ccccc2C1	36.2%	-83.4*	-1.0%	-11.9	-20.0	i
CCOc1ccc(/C=C2/C(=O)N(c3ccc(OC)cc3)C(=S)N2CC(=O)OC)cc1OCC	-8.0%	29.4	3.4%	-10.8	0.6	i
Cc1occc1-c1nnc(SCC(=O)Nc2ccc(F)cc2)n1Cc1ccccc1	-10.9%	-80.0*	-25.0%	37.6	12.5	i
CSCCC(NC(=O)c1ccccc1)C(=O)NC1CC1 (stereo not drawn)	11.1%	17.6	-0.1%	10.1	33.9*	i
C#CCOCCOCCOCCNc1nc(N2CCN(C(=O)CCCCCCCCCCNC(=O)Cn3cc(C[C@@H](C)O)nn3)CC2)nc(N2CCN(C(=O)CCCCCCCCCCNC(=O)[C@H](CO)n3cc(CCCSC)nn3)CC2)n1	-4.9%	-4.9	-6.0%	21.6	5.4	?
O=C(CSc1nncn1-c1ccccc1F)NC1CCCCC1	29.1%	-6.7	-8.7%	-7.5	-11.3	i
O=C(NC1CCCCC1)C(c1ccccc1)n1c(=O)c(-c2cc3ccccc3[nH]2)nc2ccccc21 (stereo not drawn)	·	-68.8*	·	-3.0	-4.6	·
CCC(C)NC(=O)c1[nH]c2cc(OC)ccc2c1Sc1ccc(C)cc1 (stereo not drawn)	13.2%	·	·	·	-2.1	i
CCn1c2ccccc2c2nc3cc(C(=O)O)ccc3nc21	-31.7%	-55.6*	-20.4%	-4.8	-2.1	·
SMILES	ATXN2 expr inh	IL-1B inflam inh	Integrin act MD	D3 antag	D3 ag	S2 tox
Cc1ccc(-c2nnc(-n3nc(C)cc3C)c3ccccc23)cc1	-26.9%	-17.4	-10.9%	10.3	1.4	i
CC(=O)NC1CC2CCCC(C1)N2C(=O)Nc1cccc(C(C)=O)c1 (stereo not drawn)	·	1.4	-52.0%	-8.1	-0.9	i
O=C(CCl)Nc1ccc(S(=O)(=O)NC2=NCCCCC2)cc1	?	-96.2*	-51.9%	-17.8	-6.0	·
CN1CCN(C2Cc3ccc(F)cc3Sc3cc(F)c(Cl)cc32)CC1 (stereo not drawn)	?	-96.6*	-62.9%	-105.4*	-20.6	?
COc1ccc(-c2oc3ncnc(NCCCN4CCOCC4)c3c2-c2ccc(OC)cc2)cc1	?	?	-14.0%[7.66 µM]	-94.2*	-5.5	?
CC1(C)CC(=O)C2=C(C1)C(c1cn(-c3ccccc3)nc1-c1ccccc1)C(C#N)=C(N)O2 (stereo not drawn)	34.9%	-56.3*	-13.6%	20.9	1.9	?
CN(C)CCN(C(=O)c1ccc2c(c1)CCCC2)c1nc2cc3c(cc2s1)OCCO3	5.9%	-57.7*	-21.0%	-5.2	-18.0	i
Cc1cccc(C)c1NC(=O)CNC(=O)CCNC(=O)c1ccco1	10.0%	2.6	-8.3%	7.7	2.5	i
CCc1c(C)c2ccc(OCC(=O)N(C)C)c(C)c2oc1=O	19.1%	-4.9	-5.2%	21.2	11.7	i
COc1ccc(C(=O)Nc2ccc3nc4c(c(Nc5ccc(OC)c(OC)c5)c3c2)CCCC4)c(OC)c1	?	·	·	·	-7.5	28.2µM*
Cn1cc(CN2CCN(c3ncccn3)CC2)c(-c2cccc(Cl)c2)n1	-24.2%	?	-9.7%	-3.3	1.1	i
O=C1/C(=C\c2cccnc2)CCc2ccccc21	5.2%	-110.6*	-4.0%	-16.7	4.9	i
FC(F)(F)c1cc(-c2cccs2)n[nH]1	-9.0%	21.8	0.0%	17.3	-7.0	i
C=CCSc1n[nH]c(-c2ccc(OCCCC)cc2)n1	?	13.7	24.0%	13.5	0.6	28.2µM*
CCn1c(=O)n(CC)c2cc(S(=O)(=O)Nc3c(C)cccc3C)ccc21	-9.5%	9.4	11.7%	-3.4	-0.5	i

Assay outcomes from PubChem.
